# Measured values from PMC7862700, “An all-to-all approach to the identification of sequence-specific readers for epigenetic DNA modifications on cytosine”.
# Tests used:
# Test in all cases: DAPPL (digital affinity profiling via proximity ligation, sequencing); 10 mM Tris-HCl pH 7.5, 50 mM NaCl, 1 mM DTT, 4% glycerol, room temperature, 30 min; GST-TFs on glutathione beads, 16-mer random dsDNA library, 0.1% formaldehyde crosslink after washing; high values mean tight binding
# FEV = biological target: T1, FEV (Homo sapiens, UniProt Q99581 1-238); conditions: protein: recombinant; tags: N-terminal GST; dsDNA, one strand shown
# T1 sequence: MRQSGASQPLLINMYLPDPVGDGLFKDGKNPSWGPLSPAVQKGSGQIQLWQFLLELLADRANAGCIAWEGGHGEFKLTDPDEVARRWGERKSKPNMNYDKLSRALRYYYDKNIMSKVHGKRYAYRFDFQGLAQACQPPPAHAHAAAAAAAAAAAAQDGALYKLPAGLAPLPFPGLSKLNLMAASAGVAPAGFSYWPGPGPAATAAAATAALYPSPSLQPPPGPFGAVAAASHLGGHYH
# Outline: (§1)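 Human transcription factors carrying a GST fusion were produced in yeast, bound to glutathione beads, tagged with DNA barcodes and pooled together with a tag-only sample. Each pool was held with 200 nmole of a random double-stranded 16-mer DNA library in Tris/NaCl/DTT/glycerol buffer for 30 min at room temperature, then washed, crosslinked in 0.1% formaldehyde, proximity-ligated with BsaI/T4 ligase (1 h, 37 °C), PCR-amplified and sequenced on an Illumina NextSeq500. Binding signal is the read frequency of each hexamer for a given factor divided by its frequency in the tag-only sample.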
# ETV5 = ETV5 (Homo sapiens, UniProt P41161 1-510); conditions: protein: recombinant; tags: N-terminal GST; dsDNA, one strand shown
# Chain of ETV5 (P41161 whole entry): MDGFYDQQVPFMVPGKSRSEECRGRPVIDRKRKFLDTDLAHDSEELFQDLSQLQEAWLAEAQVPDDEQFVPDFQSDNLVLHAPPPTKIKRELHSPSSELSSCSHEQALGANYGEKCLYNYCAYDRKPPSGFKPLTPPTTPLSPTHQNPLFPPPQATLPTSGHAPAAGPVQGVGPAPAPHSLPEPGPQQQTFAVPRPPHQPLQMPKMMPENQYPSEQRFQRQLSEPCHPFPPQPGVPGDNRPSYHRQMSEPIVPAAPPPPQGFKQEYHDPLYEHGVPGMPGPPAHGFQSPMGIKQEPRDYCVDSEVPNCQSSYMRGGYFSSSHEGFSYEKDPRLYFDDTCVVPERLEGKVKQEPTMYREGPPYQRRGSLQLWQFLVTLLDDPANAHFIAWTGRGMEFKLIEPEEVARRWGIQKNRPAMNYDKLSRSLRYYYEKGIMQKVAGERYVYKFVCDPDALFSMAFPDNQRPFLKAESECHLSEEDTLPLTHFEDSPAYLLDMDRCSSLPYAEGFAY
# Outline: as §1
# HSF1 = HSF1 (Homo sapiens, UniProt Q00613 1-529); conditions: protein: recombinant; tags: N-terminal GST; chain copies: 3; dsDNA, one strand shown
# Chain of HSF1 (Q00613 whole entry): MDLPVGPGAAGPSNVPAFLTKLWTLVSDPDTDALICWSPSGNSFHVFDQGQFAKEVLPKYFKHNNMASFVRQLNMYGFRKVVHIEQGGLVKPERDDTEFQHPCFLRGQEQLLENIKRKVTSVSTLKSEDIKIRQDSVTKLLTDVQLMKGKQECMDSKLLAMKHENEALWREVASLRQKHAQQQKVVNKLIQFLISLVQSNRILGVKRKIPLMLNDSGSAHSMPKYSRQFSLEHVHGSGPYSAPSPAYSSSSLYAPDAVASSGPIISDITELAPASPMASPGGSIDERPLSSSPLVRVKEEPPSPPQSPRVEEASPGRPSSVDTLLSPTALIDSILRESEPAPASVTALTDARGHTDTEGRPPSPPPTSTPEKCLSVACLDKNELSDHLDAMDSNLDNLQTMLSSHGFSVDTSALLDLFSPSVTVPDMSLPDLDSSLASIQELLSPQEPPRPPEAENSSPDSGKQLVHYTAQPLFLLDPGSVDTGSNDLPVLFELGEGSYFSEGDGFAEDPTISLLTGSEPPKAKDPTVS
# Outline: as §1
# SPIC = biological target: T2, SPIC (Homo sapiens, UniProt Q8N5J4 1-248); conditions: protein: recombinant; tags: N-terminal GST; dsDNA, one strand shown
# T2 sequence: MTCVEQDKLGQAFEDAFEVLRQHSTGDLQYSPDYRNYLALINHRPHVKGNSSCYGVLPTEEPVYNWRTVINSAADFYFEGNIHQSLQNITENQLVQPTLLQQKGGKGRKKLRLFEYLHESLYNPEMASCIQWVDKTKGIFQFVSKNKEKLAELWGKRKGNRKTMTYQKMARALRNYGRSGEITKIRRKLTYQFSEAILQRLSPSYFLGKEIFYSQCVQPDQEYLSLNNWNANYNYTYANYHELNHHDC
# Outline: as §1
# ELF4 = ELF4 (Homo sapiens, UniProt Q99607 1-663); conditions: protein: recombinant; tags: N-terminal GST; dsDNA, one strand shown
# Chain of ELF4 (Q99607 whole entry): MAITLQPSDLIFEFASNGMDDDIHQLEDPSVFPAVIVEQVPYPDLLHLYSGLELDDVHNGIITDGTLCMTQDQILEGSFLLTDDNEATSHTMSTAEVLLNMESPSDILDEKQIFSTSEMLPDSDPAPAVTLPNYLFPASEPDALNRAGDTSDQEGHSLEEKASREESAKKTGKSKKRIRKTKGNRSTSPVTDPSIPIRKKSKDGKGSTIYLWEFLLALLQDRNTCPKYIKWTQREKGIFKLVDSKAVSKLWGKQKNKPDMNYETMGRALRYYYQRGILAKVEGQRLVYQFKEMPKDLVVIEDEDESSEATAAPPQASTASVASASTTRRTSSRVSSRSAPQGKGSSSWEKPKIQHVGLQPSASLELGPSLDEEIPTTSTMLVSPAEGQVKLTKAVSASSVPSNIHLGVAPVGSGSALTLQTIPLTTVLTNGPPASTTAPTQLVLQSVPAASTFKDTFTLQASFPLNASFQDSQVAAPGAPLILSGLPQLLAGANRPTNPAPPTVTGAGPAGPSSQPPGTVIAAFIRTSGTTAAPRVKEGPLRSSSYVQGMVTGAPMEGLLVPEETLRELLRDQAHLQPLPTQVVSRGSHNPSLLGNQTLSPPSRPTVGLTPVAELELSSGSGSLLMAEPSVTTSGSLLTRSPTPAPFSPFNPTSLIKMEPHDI
# Outline: as §1
# ELK4 = biological target: T3, ELK4 (Homo sapiens, UniProt P28324-2 1-405); conditions: protein: recombinant; tags: N-terminal GST; dsDNA, one strand shown
# T3 sequence: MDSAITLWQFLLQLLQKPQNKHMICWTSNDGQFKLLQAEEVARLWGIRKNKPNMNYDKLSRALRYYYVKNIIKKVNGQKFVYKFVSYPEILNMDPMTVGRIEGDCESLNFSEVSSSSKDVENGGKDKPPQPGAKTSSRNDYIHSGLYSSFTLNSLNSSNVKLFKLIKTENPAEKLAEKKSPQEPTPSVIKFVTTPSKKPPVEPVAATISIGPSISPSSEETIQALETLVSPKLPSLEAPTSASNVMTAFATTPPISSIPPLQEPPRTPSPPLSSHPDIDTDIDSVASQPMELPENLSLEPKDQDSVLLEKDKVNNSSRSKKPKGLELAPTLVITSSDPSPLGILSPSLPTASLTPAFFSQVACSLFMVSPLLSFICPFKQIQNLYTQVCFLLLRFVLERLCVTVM
# Outline: as §1
# ETV2 = biological target: T4, ETV2 (Homo sapiens, UniProt O00321 1-342); conditions: protein: recombinant; tags: N-terminal GST; dsDNA, one strand shown
# T4 sequence: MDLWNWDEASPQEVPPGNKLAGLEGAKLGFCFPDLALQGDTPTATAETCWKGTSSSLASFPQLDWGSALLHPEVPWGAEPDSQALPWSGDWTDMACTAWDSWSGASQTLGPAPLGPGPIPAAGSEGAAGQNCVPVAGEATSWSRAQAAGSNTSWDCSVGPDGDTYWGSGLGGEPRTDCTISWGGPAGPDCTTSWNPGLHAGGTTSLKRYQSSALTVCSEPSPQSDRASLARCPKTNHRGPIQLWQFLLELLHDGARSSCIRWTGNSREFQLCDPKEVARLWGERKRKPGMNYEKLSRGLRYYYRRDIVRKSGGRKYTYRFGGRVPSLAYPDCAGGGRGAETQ
# Outline: as §1
# ELF3 = biological target: T5, ELF3 (Homo sapiens, UniProt P78545 1-371); conditions: protein: recombinant; tags: N-terminal GST; dsDNA, one strand shown
# T5 sequence: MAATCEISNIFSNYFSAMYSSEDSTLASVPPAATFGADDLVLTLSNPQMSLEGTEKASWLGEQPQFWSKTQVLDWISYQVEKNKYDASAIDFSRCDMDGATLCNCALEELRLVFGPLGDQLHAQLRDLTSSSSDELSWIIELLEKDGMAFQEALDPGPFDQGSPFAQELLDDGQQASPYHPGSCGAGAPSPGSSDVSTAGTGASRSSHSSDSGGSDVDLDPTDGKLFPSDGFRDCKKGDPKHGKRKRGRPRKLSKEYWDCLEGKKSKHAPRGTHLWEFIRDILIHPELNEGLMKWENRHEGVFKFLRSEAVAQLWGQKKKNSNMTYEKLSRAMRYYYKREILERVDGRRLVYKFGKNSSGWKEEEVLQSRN
# Outline: as §1
# CRX = CRX (Homo sapiens, UniProt O43186 1-299); conditions: protein: recombinant; tags: N-terminal GST; dsDNA, one strand shown
# Chain of CRX (O43186 whole entry): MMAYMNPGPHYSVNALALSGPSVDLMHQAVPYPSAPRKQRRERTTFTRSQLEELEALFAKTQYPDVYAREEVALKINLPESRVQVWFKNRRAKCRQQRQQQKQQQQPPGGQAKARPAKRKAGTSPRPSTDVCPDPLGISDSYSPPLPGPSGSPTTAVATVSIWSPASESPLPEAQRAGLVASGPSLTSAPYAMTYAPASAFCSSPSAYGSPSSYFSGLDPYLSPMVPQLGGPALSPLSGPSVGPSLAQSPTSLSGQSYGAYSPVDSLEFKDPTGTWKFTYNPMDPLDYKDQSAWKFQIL
# Outline: as §1
# ETV1 = ETV1 (Homo sapiens, UniProt P50549 1-477); conditions: protein: recombinant; tags: N-terminal GST; dsDNA, one strand shown
# Chain of ETV1 (P50549 whole entry): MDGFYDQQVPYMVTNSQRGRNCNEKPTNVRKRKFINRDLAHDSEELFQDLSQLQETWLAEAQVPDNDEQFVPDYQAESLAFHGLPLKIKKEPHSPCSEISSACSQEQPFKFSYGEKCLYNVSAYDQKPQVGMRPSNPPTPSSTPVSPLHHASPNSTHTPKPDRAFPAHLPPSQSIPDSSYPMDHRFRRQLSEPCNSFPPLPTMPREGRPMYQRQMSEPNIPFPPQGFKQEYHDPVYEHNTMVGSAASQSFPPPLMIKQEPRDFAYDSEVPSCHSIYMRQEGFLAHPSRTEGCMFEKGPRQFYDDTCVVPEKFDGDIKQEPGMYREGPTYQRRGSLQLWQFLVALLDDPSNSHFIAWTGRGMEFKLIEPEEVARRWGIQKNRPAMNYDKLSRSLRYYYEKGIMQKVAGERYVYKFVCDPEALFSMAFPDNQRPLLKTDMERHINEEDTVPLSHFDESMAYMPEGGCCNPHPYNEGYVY
# Outline: as §1
sequence,measurement,setting,value
CTTAAA,binding signal,FEV,"1.21 fold enrichment (6-mer frequency, TF over GST control)"
same,binding signal,ETV5,"1.21 fold enrichment (6-mer frequency, TF over GST control)"
same,binding signal,HSF1,"1.65 fold enrichment (6-mer frequency, TF over GST control)"
same,binding signal,SPIC,"1.21 fold enrichment (6-mer frequency, TF over GST control)"
same,binding signal,ELF4,"1.12 fold enrichment (6-mer frequency, TF over GST control)"
same,binding signal,ELK4,"1.11 fold enrichment (6-mer frequency, TF over GST control)"
same,binding signal,ETV2,"1.1 fold enrichment (6-mer frequency, TF over GST control)"
same,binding signal,ELF3,"1.2 fold enrichment (6-mer frequency, TF over GST control)"
same,binding signal,CRX,"2.38 fold enrichment (6-mer frequency, TF over GST control)"
same,binding signal,ETV1,"1.25 fold enrichment (6-mer frequency, TF over GST control)"
